Measurements reported in PubChem BioAssay (NCI).
This is part of a sample that, as a whole, favours compounds with a hit. Of some 83,000 tested, about 20% had one in any assay.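 Note: values are percent growth. 100 is the growth of untreated cells, values between 100 and 0 indicate rising inhibition; between -100 and 0 indicates cell death.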 Calls of active or inactive are those of the source.

system: RPMI-8226 leukemia; experiment: NCI-60 one-dose screen, 48 h (100 = growth as untreated, 0 = no growth, -100 = all killed); details: 10 µM unless noted
Protocol: Growth inhibition of the RPMI-8226 human tumor cell line is measured as a screen for anti-cancer activity. Cells are grown in 96 well plates and exposed to the test compound for 48 hours. Compounds are tested at a single concentration, which is 10^-5 M for most compounds. The reported endpoint is percent growth (GI% or GIPRCNT), where numbers from 0 - 100% represent growth inhibition, and numbers from -100% - 0 represent cell death. For example, a value of 40 represents 60% growth inhibition. A value of 0 means no net growth occurred over the course of the experiment. A value of -40 indicates 40% of cells at the beginning of the experiment died by the end of the experiment. A value of -100 means all cells are dead at the end of the experiment.
NCI-60 Human Tumor Cell Lines Screen was performed using the standard one-dose NCI protocol, which is described in more detail at https://dtp.cancer.gov/discovery_development/nci-60/default.htm.
Compounds with GIPRCNT values below 10 were considered active. Activity score was based on GIPRCNT using the following formula: […]
Score is 0 for GIPRCNT values of 100 or above, 50 for GIPRCNT values of 0, and 100 for GIPRCNT values of -100.

| Compound | growth |
| --- | --- |
| O=C(O)C1CCC(=O)N1C(=O)OCc1ccccc1 (stereo not given) | 88.8% (inactive) |
| Cc1nn(-c2ccccc2)c(Cl)c1/C=C(/NC(=O)c1ccccc1)c1nc2ccccc2[nH]1 | 91.6% (inactive) |
| Cc1cc(NCCCCNc2ccnc3cc(Cl)ccc23)nc(Nc2ccc(C(=O)N3CCCCC3)cc2)n1 | -35.8% (active) |
| NC(N)=NN=C(c1ccccc1)c1ccccc1 | 25% (inactive) |
| CCCCc1ccc(Nc2ccc(Nc3ccc(CCCC)cc3S(=O)(=O)O)c3c2C(=O)c2ccccc2C3=O)c(S(=O)(=O)O)c1 | 52% (inactive) |
| CCOC(=O)c1csc(NC(=O)COc2cccc(/C=C3\Oc4cc(OC)ccc4C3=O)c2)n1 | 64.4% (inactive) |
| COc1cccc(/C=C/C(=O)c2c(C)nc3ccccc3c2/C=C/c2ccc(C)cc2)c1OC | 8.55% (active) |
| CC(=O)n1c(-c2ccc(Cl)cc2)nc2c(c1=O)C(c1ccc(Cl)cc1)c1sc3c(Cl)cccc3c1O2 (stereo not given) | 0.984% (active) |
| CS(=O)(=O)c1ccc(Nc2nc(N[C@H]3CCCC[C@H]3N)nc3cc[nH]c(=O)c23)cc1 | 62.9% (inactive) |
| CCN(CC)S(=O)(=O)c1cccc(-c2ccc3c(NC(=O)C4CC4)n[nH]c3c2)c1 | 11% [6.25 µM] (inactive) |
| COC(=O)[C@]12CC[C@@H](C)[C@H](C)[C@@H]1C1=CC[C@@H]3[C@@]4(C)C(C=O)=C[C@@](C)(COC(C)=O)[C@@H]4C(=O)C[C@@]3(C)[C@]1(C)CC2 | 26% (inactive) |
| COc1cc2c(cc1-c1c(C)noc1C)ncc1nc(C3CCCCC3)n(C3CCC(OC(F)F)CC3)c12 (stereo not given) | 4.9% (active) |
| O=Cc1ccc(O)c2ncccc12 | -39.8% (active) |
| Cc1ccc(NCCN(C)C)c2c(=O)c3ccccc3sc12 | -23.4% (active) |
| CC(=O)c1ccc(NCC(=O)Nc2ccccn2)cc1 | 113% (inactive) |
| N=c1sc(Cc2ccc(Cl)cc2)cn1CC(=O)c1ccc(F)cc1 | 74.1% (inactive) |
| c1ccc2c(c1)nc(CN1CCOCC1)n1cc(N3CCCC3)nc21 | 62.6% (inactive) |
| O=C1Nc2ccc(F)cc2C12Nc1cc(Cl)ccc1S2 (stereo not given) | 32.9% (inactive) |
| COc1ccc2oc3c(C)c4c(c(C)c3c2c1)C(=O)N(Cc1ccccc1)C4=O | 100% (inactive) |
| N=C1C(c2nc(-c3ccc(Br)cc3)cs2)=C(O)CN1CC1CCCO1 (stereo not given) | 48.5% (inactive) |

| Compound | growth |
| --- | --- |
| Cc1ccc(C(=O)CSc2nc(-c3ccc(Br)cc3)c(C#N)c(=O)[nH]2)cc1 | 101% (inactive) |
| Cn1ccc2c(c1=O)C(=O)c1nccc3c1c-2nc1ccccc13 | -29% (active) |
| Cc1ccccc1NC(=O)N/C(N)=N/c1nc(C)c(C)s1 | 6% (active) |
| CN(Cc1cnc2nc(N)nc(N)c2n1)c1ccc(C(=O)N[C@@H](CCc2nn[nH]n2)c2nn[nH]n2)cc1 | 44.1% (inactive) |
| C=C(C)[C@@H]1CC[C@]2(C(=O)NC3CCCCC3)CC[C@]3(C)[C@H](CC[C@@H]4[C@@]5(C)CCC(=O)C(C)(C)[C@@H]5CC[C@]43C)[C@@H]12 | 83.1% (inactive) |
| CCn1c(C)nc2cc(C(N)=O)ccc21 | 80.9% (inactive) |
| Cc1ccc(S(=O)(=O)Oc2cc(OS(=O)(=O)c3ccc(C)cc3)cc(OS(=O)(=O)c3ccc(C)cc3)c2)cc1 | 88.6% (inactive) |
| CCOc1c(C#N)nnc2c(C#N)c(NC(=O)c3ccccc3)nn12 | 111% (inactive) |
| CCCCCCCCCCCCCCCCCCOc1ccc(CC(=O)OCC[N+]2(C)CCCC2)cc1 | 97.6% (inactive) |
| Cc1cc[c-]cc1.Fc1c[c-]c(-c2ccccn2)c(F)c1.[Pt+2].c1ccc(P(C[PH+](c2ccccc2)c2ccccc2)c2ccccc2)cc1 | -4.4% (active) |
| COc1ccc(S(=O)(=O)NCCNc2nccc(-c3c(-c4cccc(F)c4)nc4sccn34)n2)cc1 | 27.8% (inactive) |
| COc1cc(C(=O)c2cc(C)c3[nH]c4ccc(Cl)cc4c3c2C)cc(OC)c1OC | 22.4% (inactive) |
| Cc1cc(NCc2cc(Nc3ccnc4cc(Cl)ccc34)ccc2F)nc(N2CCN(C)CC2)n1 | -23.9% (active) |
| Cc1cc(NCc2cc(Nc3ccnc4cc(Cl)ccc34)ccc2F)nc(N2CCOCC2)n1 | 29.4% (inactive) |
| COc1cccc(-c2nn(-c3ccccc3)cc2-c2ccnc(NCCNC(=O)Nc3cccc(C(F)(F)F)c3)c2)c1 | 32.6% (inactive) |
| Cc1cccc(Cc2cnc(NC(=O)c3ccc4nnsc4c3)s2)c1 | 76.4% (inactive) |
| COc1cc(/C=C/C(=O)c2c(C)nc3ccccc3c2/C=C/c2ccc(C)cc2)cc(OC)c1OC | -13.4% (active) |
| COc1cc(C2CC(c3cc(OC)c(OCCCOc4ccc(-n5c(/C=C/c6ccccc6)nc6ccccc6c5=O)cc4)c(OC)c3)=NO2)cc(OC)c1OC (stereo not given) | -9.38% (active) |
| COc1ccccc1N1C(=O)/C(=C/C2=Cc3ccccc3OC2)SC1=S | 91.4% (inactive) |
| CCCCCc1nc2c(c3c1CCCC3)CCCC2 | 0.398% (active) |
